# The sample as a whole holds a higher share of hits than the screen did.
# IMPase Li cell: qHTS Assay for Identifying the Cell-Membrane Permeable IMPase Inhibitors: Potentiation with Lithium; hit rate 0.35% among 210,000; AID 1457, 2008; CHO-M1 cells, IP1 TR-FRET (IP-One), carbachol + lithium; Potency, µM (doses to about 59.4 µM), inactives show at the highest dose activity, negative = IMPase inhibition, most hits filed as inhibitors;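 further: IP1 builds up when IMPase is blocked and the TR-FRET signal falls; potency means the concentration at half of the fitted maximal effect; plate controls were basal vehicle for no effect and high inhibitor control for full effect; nearly all actives have a fitted effect of over 50% in size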
#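 CHO cells stably expressing M1 receptor (2000/well) were cultured 16–30 h, then exposed to compounds with a small lithium addition for 30 min at 37C. IP1 was measured by TR-FRET competition; AC50 from Hill fits.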
# ALOX12 inhib: qHTS Assay for Inhibitors of 12-hLO (12-human lipoxygenase); hit rate 0.12% among 150,000; Potency, µM (top dose mostly 57.1 µM), without a hit: at the top dose activity change, negative = inhibition, actives largely listed as inhibitors; Polyunsaturated fatty acid lipoxygenase ALOX12 (Homo sapiens), P18054; purified 12-hLO, xylenol orange hydroperoxide absorbance; further: potency means the concentration at half of the fitted maximal effect; nearly all actives have a fitted effect of over 55% in size
# Target sequence (P18054 whole entry, looked up): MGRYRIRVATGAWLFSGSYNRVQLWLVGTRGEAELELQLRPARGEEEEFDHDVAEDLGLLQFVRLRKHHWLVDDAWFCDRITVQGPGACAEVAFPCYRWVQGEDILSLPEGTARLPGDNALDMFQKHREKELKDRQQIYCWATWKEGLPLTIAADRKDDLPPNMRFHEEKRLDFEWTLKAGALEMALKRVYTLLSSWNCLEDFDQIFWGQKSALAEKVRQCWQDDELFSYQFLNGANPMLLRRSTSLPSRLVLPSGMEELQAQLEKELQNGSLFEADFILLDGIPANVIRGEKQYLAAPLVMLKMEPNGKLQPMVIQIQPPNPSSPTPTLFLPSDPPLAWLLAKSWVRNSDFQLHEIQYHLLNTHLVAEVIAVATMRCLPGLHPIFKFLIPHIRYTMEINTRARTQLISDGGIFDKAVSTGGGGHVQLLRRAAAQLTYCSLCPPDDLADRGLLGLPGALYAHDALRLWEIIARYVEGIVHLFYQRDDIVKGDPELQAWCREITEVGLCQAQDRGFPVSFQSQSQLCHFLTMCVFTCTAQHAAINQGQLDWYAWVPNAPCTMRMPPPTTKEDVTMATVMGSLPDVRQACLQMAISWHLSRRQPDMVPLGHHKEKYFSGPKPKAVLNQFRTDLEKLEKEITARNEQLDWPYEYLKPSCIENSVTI
#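 Hydroperoxide formation by human 12-lipoxygenase from 40 uM arachidonic acid was followed colorimetrically via ferric-xylenol orange complex, using the 573/405 nm absorbance ratio. Enzyme concentration was 150 nM, with 30 min reaction at room temperature.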
# PNC assembly inh: High Content Assay for Compounds that inhibit the Assembly of the Perinucleolar Compartment. PC3M PTB-GFP, PNC prevalence imaging, 16 h; hits give low values. activity change (PNC), negative = inhibition, % at 10 µM. hit rate 3.1% among 140,000. AID 2417, 2010;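 active means readout at or below -70, meaning at least 70% loss of cells showing the perinucleolar compartment, a nuclear body marking cancer cells; inconclusive means readout between -30 and a set limit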;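 further: plate controls were DMSO wells for no effect and camptothecin positive control wells for full effect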
#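 Read-out is percentage of cells bearing a perinucleolar compartment, from automated 20x imaging of fixed, Hoechst-stained PC3M PTB-GFP cells. Cells were seeded 4 h, then exposed 16 h to compound (23 nl of library stock) in duplicate plates.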
# IMPase cell inh: qHTS Assay for Identifying the Cell-Membrane Permeable IMPase Inhibitors; Inositol monophosphatase 1 (Rattus norvegicus), P97697; AID 901, 2007; 120,000 tested, under 10 active; CHO-M1 cells, IP1 accumulation, HTRF TR-FRET ratio; inhibition (IP1 accumulation), % at 46.1 µM; active means well fitted curve in the direction sought with a large enough effect in the signal ratio, not every such curve was filed as active; inconclusive means small, poorly fitted or top-dose-only effect, or a change in a side signal; inactive means no such curve, though single readings can be large or run the other way; the % refers to the signal ratio;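 further: cells stimulated with carbachol in lithium chloride buffer; plate controls were DMSO basal wells for no effect and reference inhibitor wells for full effect; higher means more IMPase inhibition seen as more IP1 and lower FRET ratio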
#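 The IP-One HTRF competitive assay in carbachol-stimulated CHO-M1 cells quantifies cellular IP1. Compounds spanned up to 46 uM final, and activity is expressed as AC50 from concentration-response fits of the ratio and donor data.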
# The depositor's hits bear a star; ? = inconclusive; · = no result given; [ ] = remark or other dose. Unless noted, the call rests on the fitted dose curve; in most records, active means well fitted curve in the direction sought with a large enough effect; inconclusive means small, poorly fitted or top-dose-only effect, or another doubt; inactive means no such curve, though single readings can be large; an effect the other way counts as inactive or inconclusive. Unless noted, on the % scale 0 is the no-effect control and ±100 the full control effect.
SMILES,IMPase Li cell,ALOX12 inhib,PNC assembly inh,IMPase cell inh
CCC(=O)Nc1cccc(Br)c1,14%[38.3 µM],2%,-116*,1
CCOc1nnc(C)c2c(C)n(-c3cccc(OC)c3)nc12,-4%[38.3 µM],1%,-106*,-1
Cc1ccc(-c2ccc(SCC(=O)N3CCCc4ccccc43)nn2)cc1,11%,-2%,38,-1
Nn1c(Cc2ccccc2F)nnc1SCC(=O)N1CC(=O)Nc2ccccc21,-2%,2%,-100*,-9
CCn1c(SCC(=O)N2CCCc3ccccc32)nnc1-c1ccoc1C,4%,2%,-100*,4
CCCNC(=O)N(C)c1nncnc1C(=O)NC,-5%[38.3 µM],-8%,-100*,-1
CCCC(=O)Nc1ccc(NC(=O)c2ccccc2Cl)nc1,17%[38.3 µM],-1%,-84*,?
COC(=O)C(C)N(C(=O)c1cccc(Cl)c1)c1c(C)cccc1C (stereo unspecified),49%[38.3 µM],4%,-92*,7
O=C(c1ccco1)N1CCC2(CC1)CN(c1cccc(-c3ccccc3)c1)C2,3%,-3%,·,·
Cc1ccccc1OCC(=O)NCC(=O)N/N=C/c1ccc(Br)o1,-3%,-4%,-114*,·
COc1ccc(NC(=O)CSc2c3c(nc4ccccc24)CCCC3)c(OC)c1,4%,-1%,-113*,·
COC(=O)CSc1ccc(S(=O)(=O)N2CCC(C)CC2)cc1[N+](=O)[O-],-3%,-1%,-109*,·
c1cc2c(cc1C(N1CCNCC1)N1CCNCC1)OCO2,5%,-4%[11.4 µM],·,·
COc1ccc(CCNC(=O)CSc2nnnn2C)cc1OC,2%,·,·,·
CN1CCCN(C(=O)CC(c2ccccc2)c2ccccc2)CC1,35%,·,·,·
N#Cc1c(-c2ccco2)nc(SCc2ccc(F)cc2)[nH]c1=O,13µM*,2%,-13,?
CC1=NOC(=O)/C1=C\c1ccc(-c2ccccc2Br)o1,7.1µM*,·,·,·
O=C(O)CSc1nc(-c2ccccc2)nc2c1oc1ccccc12,-16%[38.3 µM],-5%,1,1
CCCCCC(=O)NC(=S)NNC(=O)CC,23%[38.3 µM],-5%,-9,3
Cc1noc(C)c1-c1ccc2ncnc(NCCN3CCOCC3)c2c1,4%,·,·,·
c1ccc(OCc2nc3c4c(ncn3n2)-c2ccccc2CC42CCCC2)cc1,13%,1%,-125*,·
O=C(Nc1nncs1)c1ccc(S(=O)(=O)c2ccccc2)cc1,19%[38.3 µM],2%,-117*,-1
CN(C)S(=O)(=O)c1ccc(C(=O)Nc2nnc(SCc3cccc4ccccc34)s2)cc1,0%,-1%,-134*,·
Cc1ccc(CNC(=O)Cn2cc(C(F)(F)F)ccc2=O)cc1,-2%,1%,-28,·
N#Cc1c(N)c(C#N)c(-c2ccc3c(c2)OCO3)c2c1CCCC2,-2%[38.3 µM],-17%,-27,-5
SMILES,IMPase Li cell,ALOX12 inhib,PNC assembly inh,IMPase cell inh
Brc1ccc(-c2nn3c(-c4ccco4)nnc3s2)o1,11µM*,-21%,14,?
O=C(O)CNC(=O)[C@H]1NC(C(F)(F)F)(C(F)(F)F)OC1(C(F)(F)F)C(F)(F)F,-13%,0%[11.4 µM],·,·
CC(C)C[C@H](NC(=O)C1(c2ccccc2)CCN(C(=O)[C@H]2CSCN2C(=O)OC(C)(C)C)CC1)C(=O)O,0%,2%,-114*,·
COc1ccc(NS(=O)(=O)c2cccc(NC(=O)c3ccc(S(=O)(=O)N4CCCCCC4)cc3)c2)cc1,11%,-1%,-112*,·
Cn1c(-c2cccc([N+](=O)[O-])c2)cnc1NCc1ccc(C#N)cc1,15%,·,·,·
COC(=O)[C@@H](O)CC[C@@H](C)Cc1c(OC)c(OC)c(C)c(OC)c1OC,-2%,·,·,·
CC(=O)c1c(C)nc2ccc(Br)cc2c1C(=O)O,1µM*,-7%,-19,?
CCOC(=O)C1CCCN(C(=O)c2ccc(OC)c([N+](=O)[O-])c2)C1 (stereo unspecified),13%,-1%,-95*,·
Cc1ccc(OCC(O)Cn2c(N3CCOCC3)nc3c2c(=O)[nH]c(=O)n3C)cc1 (stereo unspecified),·,-1%,-94*,5
CCCOc1ccc(C2CC(=O)Nc3c2c(=O)n(C)c(=O)n3C)cc1OC (stereo unspecified),·,·,·,8
CCOC(=O)c1ccc(NC(=O)Nc2ccc(S(N)(=O)=O)cc2)cc1,1%[38.3 µM],2%,-122*,-1
Oc1ccc2cc(SSc3ccc4cc(O)ccc4c3)ccc2c1,3%,-4%,·,·
CCN1CC(O)=C(c2nc3ccccc3s2)C1=N,11%[38.3 µM],5%,29,-4
Cc1nc([N+](=O)[O-])c(SCC(N)=O)n1Cc1ccccc1,2%,·,·,·
COc1ccc(/C=N/NC(=O)COc2ccccc2-c2ccccc2)cc1,46%[38.3 µM],1%,-115*,-8[1.84 µM]
O=C(NCc1cccs1)C1CCC(CNS(=O)(=O)c2cccc3nsnc23)CC1 (stereo unspecified),7%[38.3 µM],-5%,?,1
CCc1nc(N)c(C#N)c(-c2ccncc2)c1C,-15%[38.3 µM],-2%,1,?
Cc1nn2c(N)c(C#N)cnc2c1-c1ccc(Cl)cc1,11µM*,5%,1,-22
COc1ccc(C2(C(=O)Nc3nncs3)CCCC2)cc1,5%[38.3 µM],4%,-80*,-13
COc1cc(C(=O)Nc2nc(-c3ccc(Cl)cc3)c(C)s2)ccc1OCC(=O)Nc1ccc(F)cc1,·,5%,19,3
c1nc(N2CCC3(CC2)OCCO3)c2[nH]cnc2n1,-2%,-1%,-113*,·
O=C(N[C@H]1CCCc2ccccc21)O[C@@H]1C(=O)c2cc(Br)ccc2O[C@H]1c1ccc2c(c1)OCO2,25%,·,·,·
CCc1ccc(NC(=O)c2cc(C)on2)cc1,-14%[38.3 µM],-2%,-22,-2
Cc1cc(NC(=O)CSc2nc(-c3ccco3)cc(C(F)(F)F)n2)no1,2%,13%,-116*,-15
N#Cc1cccc(CS(=O)(=O)c2nc3ccccc3s2)c1,3%,·,·,·
CN(CC(=O)Nc1ccccc1-c1ccccc1)Cc1ccccc1Cl,19%,·,·,·
O=C(NC(=S)N1CCCc2ccccc21)c1ccccc1,-17%[38.3 µM],0%,91,9
